Bioassay records as filed in PubChem.
hcDAF-12 act: H. contortus DAF-12 nuclear receptor activators, primary screen, cell-based, luminescence, HEK293, lit1-tk-luc reporter; HEK293 hcDAF-12 lit1-tk-luc reporter; 0% DMSO, 100% Δ7-dafachronic acid; activation, % at 6.8 µM; 370,000 compounds, 1.4% hits; AID 652067, 2013;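 active means activation above the mean of all tested compounds plus 3 SD, cut at about 5.5% in these data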
DAX1 inh: DAX1 (NR0B1) inhibitors on StAR promoter, primary screen, cell-based, luminescence, SF-1 (NR5A1), full-length DAX-1. 370,000 compounds, 1.1% hits. inhibition, % at 6.8 µM. HEK293T StAR-luciferase reporter, SF-1/DAX-1 repression relief;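 active means inhibition above the mean over all tested compounds plus 3 SD, cut at about 3.6% in these data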;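 further: higher inhibition means more luminescence from relief of DAX-1 repression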
hgDAF12 agonist: H. glycines DAF-12 receptor agonists, primary screen, cell-based, luminescence, HEK293, GAL4 fusion, UAS-luciferase. HEK293 GAL4-hgDAF12 UAS-luciferase reporter, agonist luminescence; normalized to butyrate control. 370,000 compounds, 1.8% hits. Nuclear hormone receptor DAF-12 (Heterodera glycines), GAL4 fusion. activation, % at 6.8 µM;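 active means activation above a cutoff set at the mean of all screened compounds plus 3 SD, cut at about 10% in these data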
esBAF inh: Bmi1 luciferase reporter increase in mESCs, primary screen, esBAF inhibitor project, mouse ES cells, Bmi1 luciferase knock-in, single point; 24 h; 100% = twice the neutral-well signal; reporter increase, % at 12.5 µM; 350,000 compounds, 2% hits; AID 602393, 2012; in the data active means activation above about 40%; inconclusive means no clear call, values can overlap the other calls;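 further: a rise in the Bmi1 reporter signal indicates esBAF inhibition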
ssDAF-12 act: S. stercoralis DAF-12 nuclear receptor activators, primary screen, cell-based, luminescence, HEK293, GRIP1 co-expression, lit1-tk-luc; Nuclear hormone receptor DAF-12 (Strongyloides stercoralis); HEK293 ssDAF-12/GRIP1 lit1-tk-luc reporter; % of 3 µM dafachronic acid response; activation, % at 6.8 µM; 370,000 compounds, 1% hits; AID 652126, 2013;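 active means activation above the mean over all tested compounds plus 3 SD, cut at about 0.9% in these data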
Wnt bcat act: Wnt/beta-catenin pathway activators, primary screen, cell-based, plate reader, single point. activation, % at 9.35 µM. Wnt/beta-catenin reporter cell assay, activator. 300,000 compounds, 1.2% hits; in the data active means activation above about 30%, passing the limit was not always enough; inconclusive means no clear call, values can overlap the other calls
Hits are given with their value; 0 = inactive; ? = inconclusive; - = no result given. Most compounds without a hit are left out; they make up all but 4.2% or so of the library.

SMILES	hcDAF-12 act	DAX1 inh	hgDAF12 agonist	esBAF inh	ssDAF-12 act	Wnt bcat act
Cc1cc(OCCN2CCCC2)ccc1[N+](=O)[O-]	0	0	0	-	1.1	-
COc1cc(C(=O)NNC(=O)C2CC=CCC2C(=O)O)cc(OC)c1OC (configuration not stated)	0	0	0	-	1.9	0
Cc1ccc(C(=O)/C=C/Nc2ccc3c(c2)OCO3)cc1	0	0	0	0	1.6	-
CCc1ccc(NC(=S)Nc2cccc3cnccc23)cc1	0	0	0	62.4	0	33.5
Cc1csc(NC(=O)C2CC(=O)N(c3ccc(C)c(C)c3)C2)n1 (configuration not stated)	0	0	0	0	1.6	0
Cc1[nH]c2ccccc2c1/C=N/Nc1nc2ccccc2[nH]1	0	0	0	-	0	97.7
CN(C)c1ccc(C=NNC(=S)Nc2ccc(F)cc2)cc1	0	0	11	59	0	0
COc1ccc(C(=O)c2nc3c(n2O)CCCCC3)cc1	0	0	0	0	0	-
CC1(C(=O)NS(=O)(=O)c2ccccc2Cl)CCN1C(=O)C/C=C/c1ccccc1 (configuration not stated)	0	0	12	0	0	0
C[C@@H]1CCCCO[C@H](CN(C)C(=O)Nc2ccc3c(c2)OCO3)[C@H](C)CN([C@H](C)CO)C(=O)c2cc(NC(=O)NC3CCCCC3)ccc2O1	-	-	-	0	-	-
CNC[C@H]1Oc2ccc(NC(=O)Cc3ccccc3)cc2C(=O)N([C@H](C)CO)C[C@@H]1C	-	-	-	0	-	-
Cc1sc2ncnc(Nc3ccc(O)cc3)c2c1C	0	0	0	0	0	37.9
O=C(OCc1nc2ccccc2s1)c1ccc(Br)o1	0	0	0	-	0	0
O=C(NCc1ccccc1Cl)C1CCN(C(=O)c2ccc(F)cc2)CC1	0	0	0	0	0	0
N#C/C(=C\c1ccc2c(c1)OCCO2)C(=O)Nc1ccc(C(=O)O)cc1	0	0	0	61	0	0
C[C@@H]1CN([C@@H](C)CO)C(=O)c2cc(NC(=O)CCC(F)(F)F)ccc2O[C@@H](C)CCCCO[C@H]1CN(C)C(=O)Nc1cccc2ccccc12	-	-	-	0	-	-
Cc1ccc(C(=O)c2cncc(Br)c2)cc1	0	0	0	0	0	0
Cc1nc2nc(-c3ccccc3)nn2c(C)c1C	0	0	11	0	0	0
COc1ccc2oc(-c3ccc(C)c(NC(=O)c4ccc(N5CCOCC5)c([N+](=O)[O-])c4)c3)nc2c1	0	0	11	0	0	-
O=C(COC(=O)c1ccc(O)cc1O)N=c1sccn1Cc1ccccc1Cl	0	0	0	0	0	0
CSc1nnc(SCC(=O)NC(=O)c2ccccc2)s1	0	4.1	0	-	0	0
O=C(C1CCOCC1)N1C[C@H]2[C@@H](c3ccccc31)[C@@H](CO)N2C(=O)Cc1ccccc1	-	-	-	0	-	-
C(=C\c1ccccc1)/CSc1ccccn1	0	0	0	-	0	54.4
CC(=O)N(C)C[C@@H]1Oc2cc(-c3ccccc3)ccc2S(=O)(=O)N([C@H](C)CO)C[C@@H]1C	-	-	-	0	-	-
O=C(CSc1ncn(-c2ccccc2)n1)N1CCc2ccccc21	0	0	0	0	0	-
SMILES	hcDAF-12 act	DAX1 inh	hgDAF12 agonist	esBAF inh	ssDAF-12 act	Wnt bcat act
O=c1[nH]c2ccccc2cc1-c1nnn(-c2ccc(F)cc2)n1	0	0	0	79	0	?
COc1cc2cnc(-c3ccccc3)c(-c3cc(OC)c(OC)c(OC)c3)c2cc1OC	0	0	0	0	0	0
COc1ccc2c(c1)Cc1sc(NC(C)=O)nc1-2	0	0	0	41	0	-
C[C@H]1CCCCO[C@H](CN(C)Cc2ccc(C(=O)O)cc2)[C@@H](C)CN([C@@H](C)CO)C(=O)c2cc(NS(=O)(=O)c3ccc(F)cc3)ccc2O1	-	-	-	0	-	-
C[C@@H]1CN([C@@H](C)CO)C(=O)c2cc(C3=CCCCC3)cnc2O[C@H]1CN(C)C(=O)c1ccccc1	-	-	-	0	-	-
C[C@@H]1CN([C@H](C)CO)C(=O)Cc2cc(NC(=O)Nc3ccc(F)cc3)ccc2O[C@@H]1CN(C)C(=O)Nc1ccc(C(F)(F)F)cc1	-	-	-	0	-	-
N/C(=N\OC(=O)Cc1cccs1)c1ccc([N+](=O)[O-])cc1	0	0	11.2	0	0	-
Cc1ccc2c(c1)N(C(=O)CCC(=O)N1CCC(C(N)=O)CC1)CCO2	0	0	0	0	1.3	0
CC(=O)Nc1ccc(/C=C2\CCc3ccccc3C2=O)cc1	6.1	0	0	0	0	0
CCN(CC)S(=O)(=O)c1ccc(-c2nnc(SCC(=O)Nc3cc(OC)cc(OC)c3)o2)cc1	0	0	10.9	0	0	0
CCOc1nc(Nc2ccccc2F)nc(OCC)n1	0	0	0	0	0	0
CCCC(=O)Nc1ccc2c(c1)OC[C@@H](C)N(Cc1ccccn1)C[C@@H](C)[C@@H](OC)CN(C)C2=O	-	-	-	0	-	-
Cc1cc(C)cc(NC(=O)CN2CCC(NC(=O)Cc3ccccc3)CC2)c1	0	0	0	0	0	0
CCOC(=O)c1c(C)[nH]c(C)c1C(=O)COC(=O)c1cccc(C)c1O	0	0	0	0	0	-
Nc1nc(SCC(=O)O)[nH]c(=O)c1NC(=O)c1ccco1	0	0	0	0	0	0
CC(=O)c1ccc(NC(=O)CSc2nc(N3CCOCC3)nc(N3CCOCC3)n2)cc1	0	4.1	0	-	0	0
O=C(O)c1ccc(N/N=C/c2c(F)cccc2Cl)cc1	0	0	0	0	0	0
